PubChem BioAssay AID624093 (National Center for Advancing Translational Sciences (NCATS), 2012)
Results filed as inconclusive are left out. A number with no mark means an inactive call. The source made the active and inactive calls. Calls come from the whole dose curve; as a rule, active = well fitted inhibition curve with a large enough effect; inconclusive = small, poorly fitted or top-dose-only effect; inactive = flat fitted curve, though single readings scatter.

Target: Dual specificity tyrosine-phosphorylation-regulated kinase 1A (Homo sapiens) (UniProt Q13627)
Experiment: Confirmation Assay for Inhibitors of Dyrk1a (Kinase-Glo Assay): KU probe
Details: Kinase-Glo ATP luminescence; series mostly up to 76.9 µM; activity, negative = inhibition: at the top concentration
Source text: NIH Molecular Libraries Probe Production Centers Network [MLPCN] NIH Chemical Genomics Center [NCGC] MLSCN Grant: 1R03MH084827-01 PI Name: Tom Misteli NCGC Assay Overview: The CMGC group of protein kinases which includes CDK-like kinases (Clk) and Dyks are essential kinases found in all eukaryotes. Clks have been implicated to play a role in the regulation of alternative splicing; while Dyrks, in particular over expression of Dyrk1A, has been linked to diseases as Down syndrome (DS; OMIM 190685) and Alzheimer disease (AD; OMIM 104300). Among the members of the CMGC group, the Clks and the Dyrks are very closely related therefore to determine validity and selectivity of an active compound observed in the CLK4 qHTS screen (AID:1770), a bioluminescent counter-screen against Dyrk1A was developed. In addition, potent and selective compounds against Dyrk1A were identified to further assess the role of this enzyme in DS and AD. Dyrk1A (Invitrogen, cat # PV3785) was assayed using ATP and DYRKtide (AnaSpec, cat# 62698) as substrates. Promega Kinase-Glo (cat# V6712) technology was used to detect the residual ATP following kinetic reaction. The Kinase-Glo Plus contains Ultra-Glo [5] luciferase and D-luciferin which generates a bioluminescence signal from the remaining ATP. No enzyme and harmine (Sigma, cat # 286044-1G), a compound shown to inhibit Dyrks were used as a positive control; while DMSO treatment was used as a negative control.
NCGC Assay Protocol Summary: Two uL/well of substrate solution (8uM Dyrktide, 2uM ATP, 25mM Tris-HCl pH 7.5, 10mM MgCl2 , 0.5mM EGTA, 5mM cystein, 0.01% Triton X-100 final concentration) was dispensed into 1536-well assay plates (Greiner, solid white, medium-binding plates) with Aurora Discovery BioRAPTR Flying Reagent Dispenser (FRD, Beckton-Dickenson). Compound solution (23 nL) was transferred to the assay plate using Kalypsys pin tool equipped with a 1536-pin tool. One uL/well enzyme solution (5nM Dyrk1A, 25mM Tris-HCl pH7.5, 10mM MgCl2, 0.5mM EGTA, 5mM cystein, 0.01% Triton X-100 final concentration) was then added using FRD yielding a total kinase reaction volume of 3uL/well. After 2 hours of room temperature incubation, 3uL Kinase-Glo detection reagent was added for a final assay volume of 6uL/well. The plates were spun for 30 seconds (1000 rpm) and incubated at ambient temperature for 2 minutes followed by a luminescence read using Perkin Elmer ViewLux plate reader at 3 seconds exposure time and 2x binning.

Row | SMILES | Potency | activity, negative = inhibition [%]
1 | c1cc(-c2ccoc2)nc(-c2ccoc2)n1 | 20700 nM (active) | 
2 | Cc1noc(C)c1-c1nccc(NCc2ccc(Cl)cc2)n1 |  | -5.84
3 | Brc1ccc(CNc2nccc(-c3ccc4c(c3)OCO4)n2)cc1Br | 823 nM (active) | 
4 | Cc1csc(CN(C)c2ncnc3ccc(-c4ccc5c(c4)OCO5)cc23)n1 | 23.2 nM (active) | 
5 | COc1ccc(-c2ncccn2)cc1 |  | -16.1
6 | CN(C)c1ccc(-c2nccc(NCc3ccc(Cl)c(Cl)c3)n2)cc1 |  | -3.23
7 | Brc1cc(Br)cc(CNc2ccnc(-c3ccc4c(c3)OCO4)n2)c1 |  | -18.5
8 | c1ccc(CNc2ccnc(-c3ccc4c(c3)OCO4)n2)cc1 | 26000 nM (active) | 
9 | c1nc(NCC2CCCOC2)c2cc(-c3ccc4c(c3)OCO4)ccc2n1 (stereo not given) | 116 nM (active) | 
10 | Clc1cc(Cl)cc(CNc2ncncc2-c2ccc3c(c2)OCO3)c1 | 2600 nM (active) | 
11 | O=c1cnc2cnc(Nc3ccccc3)nc2n1CCc1ccccc1 | 292 nM (active) | 
12 | c1cncc(CNc2ccnc(-c3ccc4cn[nH]c4c3)n2)c1 | 2070 nM (active) | 
13 | Clc1ccc(CNc2ncncc2-c2ccc3c(c2)OCO3)cc1Cl | 4120 nM (active) | 
14 | O=C(O)c1ccc(-c2ccc3ncnc(NCc4nccs4)c3c2)o1 | 8230 nM (active) | 
15 | COc1ccc(-c2ccnc(NCc3ccc(Cl)c(Cl)c3)n2)cc1 | 733 nM (active) | 
16 | c1nc(NCCC2CCCO2)c2cc(-c3ccc4c(c3)OCO4)ccc2n1 (stereo not given) | 164 nM (active) | 
17 | Cc1csc(CNc2ncnc3ccc(-c4ccc(CO)o4)cc23)n1 | 10400 nM (active) | 
18 | O=[N+]([O-])c1cc(Nc2nccc(-c3ccc4c(c3)OCO4)n2)cc(C(F)(F)F)c1 | 146 nM (active) | 
19 | FC(F)(F)c1cc(Br)cc(Nc2nccc(-c3ccc4c(c3)OCO4)n2)c1 | 519 nM (active) | 
20 | CCCNc1ncnc2ccc(-c3ccc4c(c3)OCO4)cc12 | 116 nM (active) | 

Row | SMILES | Potency | activity, negative = inhibition [%]
21 | Cc1ccc(CNc2ccnc(-c3c(C)noc3C)n2)cc1 |  | -9.63
22 | Cc1c(-c2ccnc(NCc3cccnc3)n2)sc(=O)n1C | 146 nM (active) | 
23 | CC(C)(C)CNc1ncnc2ccc(-c3ccc(C(=O)O)o3)cc12 | 2320 nM (active) | 
24 | O=C(O)c1ccc(-c2ccc3ncnc(N4CCOCC4)c3c2)o1 | 26000 nM (active) | 
25 | Cc1c(-c2ccnc(Nc3cc(Br)cc(C(F)(F)F)c3)n2)sc(=O)n1C | 130 nM (active) | 
26 | c1cnc(-c2ccc3c(c2)OCO3)nc1 |  | -7.86
27 | Clc1cc(Cl)cc(CNc2ccnc(-c3ccc4c(c3)OCO4)n2)c1 |  | -17.3
28 | Cc1c(-c2ccnc(NCc3ccc(Cl)cc3)n2)sc(=O)n1C | 164 nM (active) | 
29 | c1cc(-c2ccc3c(c2)OCO3)nc(Nc2ccc3c(c2)OCO3)n1 | 130 nM (active) | 
30 | c1coc(-c2ccnc(-c3ccc4c(c3)OCO4)n2)c1 | 20700 nM (active) | 
31 | c1nc(NCC2CCCCO2)c2cc(-c3ccc4c(c3)OCO4)ccc2n1 (stereo not given) | 65.4 nM (active) | 
32 | Clc1ccc(CNc2ccnc(-c3ccc4[nH]ncc4c3)n2)cc1Cl | 4630 nM (active) | 
33 | c1nc(NC[C@@H]2CCCO2)c2cc(-c3ccc4c(c3)OCO4)ccc2n1 | 130 nM (active) | 
34 | CC(C)(C)CNc1ncnc2ccc(-c3ccc4c(c3)OCO4)cc12 | 11.6 nM (active) | 
35 | Clc1ccc(CNc2ccnc(-c3ccc4c(c3)OCO4)n2)cc1 |  | -15.5
36 | c1coc(CNc2ncnc3ccc(-c4ccc5c(c4)OCO5)cc23)c1 | 104 nM (active) | 
37 | COc1ccc(-c2nccc(NCc3ccc(Cl)cc3)n2)cc1 |  | -9.84
38 | c1cncc(CNc2nccc(-c3ccc4c(c3)OCO4)n2)c1 | 36.8 nM (active) | 
39 | Cc1csc(CNc2ncnc3ccc(-c4ccc(C(=O)O)o4)cc23)n1 | 23200 nM (active) | 
40 | CN(CC1CCCCC1)c1ncnc2ccc(-c3ccc4c(c3)OCO4)cc12 | 1160 nM (active) | 
